A selection: hits, their analogues and other compounds. The true share with any hit is near 1.7%.
BJeLR viability = BJeLR cell viability loss; BJeLR (HRASV12) viability, CellTiter-Glo ATP luminescence, 48 h; inhibition, % (no concentration beside the values); hit rate 0.17% among 300,000; in the data active = inhibition above about 50%
PfHsp40 rescue = compounds rescuing yeast from Plasmodium falciparum HSP40 toxicity | growth rescue, % at 12.5 µM | hit rate 0.68% among 340,000 | S. cerevisiae expressing PfHsp40, growth rescue, ATP luminescence; in the data active = growth rescue above about 28%, passing the limit was not always enough;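 also: yeast W303a lacking pdr1 and pdr3 grown in galactose medium; growth measured after three days at 30 °C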
PrPC surface inh = cell surface PrPC inhibition, primary TR-FRET screen | inhibition, % at 13.8 µM | TR-FRET read-out | P04156 | hit rate 0.43% among 370,000; in the data active = inhibition above about 24%
PrP 5UTR inh = inhibition of PrP 5' UTR reporter expression | cell-based PrP 5' UTR mRNA reporter, plate reader | inhibition, % (no concentration beside the values) | hit rate 0.35% among 340,000; in the data active = inhibition above about 52%
SSB-PriA inh = K. pneumoniae PriA-SSBct interaction inhibition | inhibition, % at 33 µM | AID 1272365 | AlphaScreen SSBct-PriA binding, biotinylated peptide | hit rate 0.6% among 430,000; in the data active = inhibition mostly above about 37%, no sharp cut-off; inactive = mostly below about 20%
Yp Topo-I inh = Y. pestis Topo-I inhibition via cleavage products | activity, % at 10 µM | Y. pestis Topo-I cleavage product accumulation, plate reader | hit rate 0.064% among 360,000; in the data active = activity above about 50%, passing the limit was not always enough
PrPC confirm = cell surface PrPC inhibition, TR-FRET confirmation; shares compounds with PrPC surface inh; cell surface PrPC level; inhibition, % at 13.8 µM; hit rate 65% among 1,500; in the data active = inhibition above about 25%
LD9 tox = counter-screen for PrPc inhibitors: cytotoxicity in LD9 cells | luminescence viability | hit rate 29% among 1,500 | inhibition, % at 13.8 µM | shares compounds with PrPC surface inh; in the data active = inhibition above about 9.5%
Of the large screens only hits and unclear results are named; the others gave an inactive call (follow-up assays come after a bar, where shown).

COc1ccc(OCC(O)Cn2cnc(-c3ccc(Br)cc3)c2)cc1 (stereo not given)	none
Cn1c(=O)c([N+](=O)[O-])c(Cl)c2ccccc21	PrPC surface inh 57.0 | PrPC confirm 50.1 | LD9 tox 98.0
CC1=NN(C(=Nc2nnc(C)s2)Nc2ccccc2)[C@H](c2ccc(C)cc2)S1	none (no result: BJeLR viability, PfHsp40 rescue, PrPC surface inh, PrP 5UTR inh, Yp Topo-I inh)
CCC(=O)c1cn(CC(=O)Nc2cccc(C)c2C)c2ccccc12	none
CC(C)C1NC(=O)CNC1=O (stereo not given)	none (no result: BJeLR viability, PfHsp40 rescue, PrPC surface inh, PrP 5UTR inh, Yp Topo-I inh)
CC(C)c1oc(=O)cc2c1[C@@H](O)[C@H]1OC(=O)[C@@]3(C)CC[C@@H](O)[C@@]2(C)C13 (stereo not given in full)	PrPC surface inh 62 | PrPC confirm 52 | LD9 tox 13
O=C(NCC1CCN(C(=O)c2ccoc2)CC1)c1ccccc1C(F)(F)F	none (no result: BJeLR viability, PfHsp40 rescue, PrPC surface inh, PrP 5UTR inh, Yp Topo-I inh)
Cn1ccc(C(=O)N(CC2CCCO2)c2nc3c(F)cc(F)cc3s2)n1 (stereo not given)	none (no result: BJeLR viability, PfHsp40 rescue, PrPC surface inh, PrP 5UTR inh, Yp Topo-I inh)
O=C(CSc1nnc(NC(=O)c2ccccc2F)s1)NCc1ccc(F)cc1	PrPC surface inh 35 | PrPC confirm inactive | LD9 tox inactive
O=[N+]([O-])c1c(Nc2cccc(O)c2)cc(Cl)c2nonc12	BJeLR viability 79.4, PrPC surface inh 84.6 | PrPC confirm 92.3 | LD9 tox 98.5
CC(=O)N1CCCc2cc(S(=O)(=O)NCCOc3ccccc3)ccc21	none (no result: BJeLR viability, PfHsp40 rescue, PrPC surface inh, PrP 5UTR inh, Yp Topo-I inh)
CCn1nc(C(=O)Nc2nc3c(C)cc(C)cc3s2)cc1C	none (no result: BJeLR viability, PfHsp40 rescue, PrPC surface inh, PrP 5UTR inh, Yp Topo-I inh)
CCOC(=O)c1c(NC(=O)C=C(C)C)sc(C)c1-c1ccc(Cl)cc1	none (no result: BJeLR viability, PfHsp40 rescue, PrPC surface inh, PrP 5UTR inh, Yp Topo-I inh)
Cc1cc(C)c(-c2csc(NC(=O)/C=C/c3cccs3)n2)c(C)c1	PrPC surface inh 45 | PrPC confirm 41 | LD9 tox inactive
COc1ccc(Br)cc1C(C[N+](=O)[O-])c1c(N)n(C)c(=O)n(C)c1=O (stereo not given)	PrPC surface inh 68 | PrPC confirm 38 | LD9 tox 33
N#Cc1c2ccc(OCC(=O)NCc3ccco3)cc2n2ccccc12	none
Cc1ccc2c(c1)[nH]c1c(N3CCN(Cc4ccccc4)CC3)ncnc12	PrPC surface inh 29.7 | PrPC confirm inactive | LD9 tox 50.2
CCC1(CC)Cc2ccccc2-c2[nH]c(=S)[nH]c(=O)c21	PrPC surface inh 79 | PrPC confirm 100 | LD9 tox inactive
Cc1ccc(Cn2nc(C)c(NC(=O)c3cc(-c4ccco4)on3)c2C)cc1	none (no result: PrPC surface inh)
Cc1onc(-c2c(F)cccc2Cl)c1C(=O)Nc1nnc(C(F)(F)F)s1	PrPC surface inh 62 | PrPC confirm 81 | LD9 tox inactive
CC1=CC2OC3CC4OC(=O)/C=C/C=C/C(=O)OCCC(C)C(O)C(=O)OCC2(CC1O)C4(C)C31CO1 (stereo not given)	none (no result: BJeLR viability, PfHsp40 rescue, PrPC surface inh, PrP 5UTR inh, Yp Topo-I inh)
CC(=O)Oc1c(C(C)C)cc(N(C(C)=O)c2ccccc2)cc1C(C)C	PrPC surface inh 36 | PrPC confirm 29 | LD9 tox inactive
O=C(NN=Cc1cc([N+](=O)[O-])ccc1O)c1cc(-c2ccccc2)nc2ccccc12	none (no result: BJeLR viability, PfHsp40 rescue, PrPC surface inh, PrP 5UTR inh, Yp Topo-I inh)
CCc1cc2ccccc2nc1SCC(=O)Nc1cc(C)on1	PrPC surface inh 29.9 | PrPC confirm 68.8 | LD9 tox inactive
Cc1noc(C)c1C(=O)N1CCN(c2nc(-c3ccsc3)cs2)CC1	none (no result: BJeLR viability, PfHsp40 rescue, PrPC surface inh, PrP 5UTR inh, Yp Topo-I inh)
COc1ccc(CCNC(=O)CSc2nn3c(=O)c(C)nnc3s2)cc1OC	PrPC surface inh 24.5 | PrPC confirm inactive | LD9 tox inactive
CCCc1nc(SCC(=O)NC2CCCC2)c2ccccc2n1	PrPC surface inh 34.4 | PrPC confirm 43.1 | LD9 tox inactive
COc1ccc(Nc2nc(N3CCCC3)c3ccccc3n2)cc1	PrPC surface inh 24, SSB-PriA inh 35 | PrPC confirm 31 | LD9 tox 24
CCCCC(=O)NC(c1ccc(Cl)cc1)c1ccc2cccnc2c1O (stereo not given)	PrPC surface inh 28.6 | PrPC confirm inactive | LD9 tox 11.4
O=C(CCC1CCCCC1)Nc1cccc(-c2ccc3nnc(-c4ccncc4)n3n2)c1	none (no result: BJeLR viability, PfHsp40 rescue, PrPC surface inh, PrP 5UTR inh, Yp Topo-I inh)
Cc1cc2ccccc2n1CCNC(=O)C1CCCC1	PrPC surface inh 40 | PrPC confirm inactive | LD9 tox inactive
CN(C)c1ccc(-c2nn3c(-c4ccccc4Cl)nnc3s2)cc1	none
Cc1cc2ccccc2n1CCNC(=O)C1CC1	PrPC surface inh 28 | PrPC confirm inactive | LD9 tox inactive
COCCCNc1ccn2nc(-c3ccc(OCc4ccccc4)cc3)cc2n1	PrPC surface inh 42 (no result: BJeLR viability, PfHsp40 rescue, PrP 5UTR inh, SSB-PriA inh) | PrPC confirm 30 | LD9 tox inactive
CC(C)[C@@H]1Cc2[nH]c(=S)[nH]c(=O)c2[C@H](C)O1	none (no result: BJeLR viability, PfHsp40 rescue, PrP 5UTR inh, SSB-PriA inh, Yp Topo-I inh)
Cc1nc(-c2ccccc2NC(=O)c2cc(=O)[nH]c3ccccc23)cs1	none (no result: BJeLR viability, PfHsp40 rescue, PrPC surface inh, PrP 5UTR inh, Yp Topo-I inh)
C=c1occc1=C1NN=C2SCC(c3ccc(-c4cc(Cl)ccc4Cl)o3)=NN21	none (no result: BJeLR viability, PfHsp40 rescue, PrPC surface inh, PrP 5UTR inh, Yp Topo-I inh)
O=C(Nc1ccc(F)cc1F)c1cccn1-c1ncc(C(F)(F)F)cc1Cl	none
Cc1nc2c(Cl)cccc2c2c1CC(CBr)O2 (stereo not given)	none
COCCN(Cc1ccoc1)C(=O)CCc1ccccc1Br	none (no result: BJeLR viability, PfHsp40 rescue, PrPC surface inh, PrP 5UTR inh, Yp Topo-I inh)
Cn1c(SCC(=O)N2CCc3ccccc3C2)nnc1-c1ccncc1	PrPC surface inh 41 | PrPC confirm inactive | LD9 tox inactive
CC(=O)c1cccc(S(=O)(=O)N(Cc2cc3cc4c(cc3[nH]c2=O)OCCO4)CC2CCCO2)c1 (stereo not given)	none

Screens (PubChem BioAssay)
